Rows were chosen to be rich in hits. Some 21% of all compounds tested hit in one or more screens of this group.
NS1 inh = qHTS Assay for Inhibitors of Influenza NS1 Protein Function. Potency, µM (top dose mostly 46.1 µM). 270,000 tested, 0.4% active; also: actives are rising curves; nearly all actives have a fitted effect of over 50% in size
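Recovery from NS1-induced slow growth read by OD600 in budding yeast switched to galactose assay medium (pH 6.0, -URA) at 1:100 dilution. Compound 23 nl per well; the matching strain lacking NS1 serves as control.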
SARS PLP yeast = qHTS of Yeast-based Assay for SARS-CoV PLP; AID 485353, 2010; Potency, µM (top dose mostly 32.9 µM), usual class: activators; 330,000 tested, 0.19% active; S. cerevisiae expressing SARS-CoV PLpro, growth rescue; also: nearly all actives have a fitted effect of over 55% in size
Shiga toxin inh = A qHTS for Small Molecule Inhibitors of Shiga Toxin; Vero cells, Shiga toxin protein synthesis inhibition reporter; inhibition, % at 38.7 µM; 290,000 tested, 9.2% active; AID 2315, 2010; in the data active = inhibition mostly above about 28%, no sharp cut-off; inactive = mostly below about 43%
Pf growth 96h = Primary qHTS for delayed death inhibitors of the malarial parasite plastid, 96 hour incubation | P. falciparum luciferase reporter growth, 96 h | Potency, µM (highest dose often 28.7 µM), actives largely listed as inhibitors | 320,000 tested, 6.9% active; active = well fitted inhibition curve with a large enough effect; inconclusive = small, poorly fitted or top-dose-only effect, or another doubt; inactive = no such curve, though single readings can be large or run the other way
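Luminescence readout: decreased luciferase signal marks inhibited growth of reporter-expressing P. falciparum in infected red cells (2% hematocrit, 0.05% parasitemia final), exposed to compound two generations (96 h, 37 C, 5% CO2).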
Pf growth 48h = Primary qHTS for delayed death inhibitors of the malarial parasite plastid, 48 hour incubation. P. falciparum luciferase growth in erythrocytes, 48 h. Potency, µM (titrated, usually from 28.7 µM), usual class: inhibitors. 310,000 tested, 5.9% active. AID 504832, 2011; active = well fitted inhibition curve with a large enough effect; inconclusive = small, poorly fitted or top-dose-only effect, or another doubt; inactive = no such curve, though single readings can be large or run the other way
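Cell-based growth assay: transgenic P. falciparum expressing firefly luciferase, cultured in red cells within RPMI 1640 containing 0.5% w/v Albumax, 24 mM bicarbonate and gentamycin. A drop in luciferase activity indicates inhibition.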
CHX counter = Cycloheximide Counterscreen for Small Molecule Inhibitors of Shiga Toxin; 300,000 tested, 12% active; cell reporter, cycloheximide protein synthesis inhibition counterscreen; max response, %; in the data active = max response mostly above about 13%, no sharp cut-off; inactive = mostly below about 14%; also: read at 38.3 µM for the half of the compounds with a filed dose
Hits are given with their value; - = inactive; ? = inconclusive; . = no result given; [ ] = remark or other dose. Unless noted, calls follow the shape of the full dose curve.

SMILES | NS1 inh | SARS PLP yeast | Shiga toxin inh | Pf growth 96h | Pf growth 48h | CHX counter
Cc1ccc(C)c(-n2c(SCC(=O)N3CCCC3)nnc2-c2ccccn2)c1 | - | - | - | - | - | -
COc1cc(/C=C/C(=O)OCC(=O)N2CCN(S(=O)(=O)c3ccc(C)cc3C)CC2)cc(Cl)c1OC | . | - | . | - | - | .
COC(=O)c1cc(S(=O)(=O)NCC2CCN(CCc3ccc(OC)cc3)CC2)cn1C | - | - | - | - | - | -
O=C(Nc1nc(-c2ccc(F)cc2)cs1)c1cccc(N2C(=O)CCC2=O)c1 | - | - | - | - | - | 15.7
Fc1ccc(CNCCc2ccc3c(c2)OCO3)cc1 | - | - | - | - | - | -
Cc1cnc(NC(=O)c2ccco2)s1 | - | - | 125 | - | - | 34
Cc1cccc(OC(C)C(=O)Nc2nc(-c3ccncc3)cs2)c1 (stereo not given) | . | - | . | ? | ? | .
CS(=O)(=O)N(CC(=O)Nc1ccc(Br)cc1)C1CCCCC1 | - | ? | - | - | - | -
O=C(Nc1ccc(F)cc1)Nc1csc2ccccc12 | - | - | 96.6 | ? | ? | 20.8
COc1cc2c(cc1OC)CN(Cc1cc(OC)c(O)c(OC)c1)CC2 | . | - | - | ? | - | -
Cc1ccc(C(=O)N2CCC(C)CC2)cc1NC1=NC2CS(=O)(=O)CC2S1 (stereo not given) | - | - | - | - | - | -
COc1ccc(/C=C/C(=O)Nc2cccc(S(=O)(=O)N3CCCC3)c2)cc1OC | . | - | - | ? | 13µM | -
c1ccc(-c2csc(-c3ccc(-c4csnn4)cc3)n2)cc1 | - | - | - | - | - | -
O=C(NCCc1ccc(C(F)(F)F)cc1)C1CCC(=O)N(CCCc2ccccc2)C1 (stereo not given) | - | - | - | - | - | -
COc1ccc(OC)c(S(=O)(=O)NC(N)=NCCc2ccccc2)c1 | . | - | - | ? | - | -
CCOC(=O)/C(=N\Nc1ccc(Br)cc1)N1CCN(c2ccccc2OC)CC1 | - | - | - | ? | 15µM | -
CSc1nn(-c2ccc(C(=O)OCC(=O)NC(=O)NC(C)C)cc2)c(=S)s1 | - | - | - | - | - | 26.7
Cc1cc(NC(=O)c2ccc(NC(=O)C(C)C)cc2)no1 | - | - | - | . | - | -
CCC(C)(C)NC(=O)CN(C(=O)C(=O)Nc1ccc2c(c1)OCCO2)C1CC1 | - | - | - | - | - | 12
Cc1ccsc1/C=N/Nc1nc(Cl)c(Cl)cc1Cl | - | - | - | - | - | 41.1
CC(=O)c1ccc(-c2nnc(CCC(=O)N(C)Cc3c(C)nc4ccccn34)o2)s1 | - | - | - | ? | - | -
COc1ccc(Nc2nc(N3CCOCC3)nc(N3CCOCC3)n2)cc1Cl | - | - | - | - | - | -
N=C1c2ccccc2CN1CC(=O)c1ccccc1 | - | - | 40.3 | - | - | 41.1
CC(C)ON(CC(=O)NO)S(=O)(=O)c1ccc(-c2ccccc2)cc1 | . | . | - | . | . | -
CC(C)(C)c1cc(C(=O)NNc2cccc(Cl)c2)n(Cc2ccccc2)n1 | - | - | 45.6 | ? | ? | 19.6
SMILES | NS1 inh | SARS PLP yeast | Shiga toxin inh | Pf growth 96h | Pf growth 48h | CHX counter
S=C1NC2(CCCCC2)Cc2ccccc21 | - | - | - | 12µM | ? | -
Cc1ccccc1N1CCN(C2=NC(=O)/C(=C\c3cccs3)S2)CC1 | - | - | 104 | 10µM | ? | 78
COc1ccccc1OCC(=O)Nc1cc(NC(=O)COc2ccccc2OC)cc(C(=O)O)c1 | - | - | - | ? | - | -
Cc1ccc(-n2c(SCC(=O)N3CCOCC3)nnc2-c2cccnc2)cc1 | - | - | 56 | -[5.75 µM] | - | 24
Cc1ccc(N(C)C(=O)c2cnn(-c3ccccc3)c2C)c(C)c1 | - | - | . | 5.22µM | 5.22µM | -
C/C(CC(=O)Nc1cccc2c1CCCC2)=N\NC(=O)c1cccc2ccccc12 | - | - | - | 13.1µM | - | -
Cc1nc(COc2ccc(C(=O)Nc3ccccc3N3CCOCC3)cc2)cs1 | - | - | 26.2 | ? | - | -
Cc1cccc(/C=N/NC(=O)c2ccc(NC(=O)c3ccc(F)cc3)cc2)n1 | - | - | - | - | ? | -
CCC(=O)N1CCN(c2ccc(NC(=O)COc3ccc(CC)cc3)cc2)CC1 | - | - | - | - | ? | -
CCCCNC(=O)COC(=O)c1c2c(nc3ccccc13)CCC2 | - | - | - | ? | ? | -
O=C(NCc1ccccc1)c1ccc(Br)cc1 | - | - | - | ? | - | -
O=C(CSc1nc2ccc(Cl)cc2[nH]1)c1cccs1 | - | - | 122.4 | - | - | 57.8
CCN(CC)CCNc1c2c(c(C#N)c3nc4ccccc4n13)CCCC2 | - | - | - | . | 10µM | -
CC(=O)c1c(C)[nH]c(C(=O)CN2CCN(S(=O)(=O)c3ccccc3[N+](=O)[O-])CC2)c1C | . | - | . | 10.4µM | ? | .
Fc1ccccc1NC(=S)N(CCCN1CCOCC1)Cc1cccnc1 | . | - | - | ? | - | -
Cc1ccc(CN2CCN(/N=C/c3ccc(C)s3)CC2)cc1 | - | - | - | ? | - | -
Cc1ccccc1CC(=O)NC1CCCCCC1 | - | - | - | ? | - | -
COc1ccc2[nH]c(=O)c(CN(Cc3ccc(C)cc3)Cc3nnnn3CC3CCCO3)cc2c1 (stereo not given) | - | - | 40 | 8.3µM | ? | 40
COc1ccc(CNC(=O)C(C)c2ccc([N+](=O)[O-])cc2)cc1 (stereo not given) | - | - | - | - | ? | -
O=C(NCCc1c[nH]c2ccccc12)c1ccc([N+](=O)[O-])cc1 | - | - | 79.8 | - | - | 38.0
COc1cccc(NC(=O)c2cnn(-c3ccccc3)c2C)c1 | - | - | 53 | - | - | 32
O=C(NCCc1cccs1)C1CC(c2cccc(F)c2)=NO1 (stereo not given) | - | - | - | 1.65µM | ? | -
COc1ccccc1C(=O)NCCC(=O)N1CCCC(C)C1 (stereo not given) | - | - | - | - | - | -
CC(=O)Nc1nc(C2COc3ccccc3O2)cs1 (stereo not given) | - | - | 50 | - | - | 32
COc1ccccc1N1CCN(C(c2ccccc2)c2nnnn2CCc2ccccc2)CC1 (stereo not given) | - | - | - | - | 10µM | -
SMILES | NS1 inh | SARS PLP yeast | Shiga toxin inh | Pf growth 96h | Pf growth 48h | CHX counter
COc1ccc(C23CC4CC(CC(C4)C2)C3)cc1C(=O)NCCN(C)C | - | - | - | 11.7µM | ? | -
O=C(NN=C1CCCC1)c1[nH]c2ccc(Cl)cc2c1-c1ccccc1 | - | - | - | 13.1µM | ? | -
COC(=O)c1c(C(=O)OC)c(-c2ccc(Cl)cc2)n2c1CS(=O)(=O)C2 | - | - | - | ? | 1.5µM | -
Cc1ccccc1C(=O)Nc1ccc(N2CCN(C(=O)c3ccco3)CC2)cc1 | - | - | - | ? | - | -
CC(NC(=O)CCCCCNC(=O)N1CCn2c1nc1ccccc12)c1ccccc1 (stereo not given) | - | - | - | ? | ? | -
CC1c2ccsc2CCN1S(=O)(=O)c1ccccc1 (stereo not given) | - | - | - | - | - | -

From PubChem
